In PubChem BioAssay (Tox21):
Values joined by “and” are separate entries in the source; they are usually repeats but may differ in a detail not shown here. Equal entries are not always repeated. Inconclusive results are not listed. A call without a number means that no potency is given here. The source holds several records for some structures; these can differ, active in one and inactive in another. Active and inactive are the calls of the source. Unless noted, the call rests on the fitted dose curve; in most records, active means well fitted curve in the direction sought with a large enough effect in the repeat runs; inconclusive means weak or mixed curves; inactive means no such curve, though single readings can be large; an effect the other way counts as inactive or inconclusive.

Legend:
[1] = molecular target: Retinoic acid receptor RXR-alpha (Homo sapiens) (UniProt P19793); experiment: qHTS assay to identify small molecule agonists of the RXR signaling pathway (AID 1159527; calls by dose curve; further: nearly all actives have a fitted effect of over 35% in size; further: potency means the concentration at half of the fitted maximal effect)
Chain of Retinoic acid receptor RXR-alpha (Homo sapiens) (P19793 whole entry, looked up): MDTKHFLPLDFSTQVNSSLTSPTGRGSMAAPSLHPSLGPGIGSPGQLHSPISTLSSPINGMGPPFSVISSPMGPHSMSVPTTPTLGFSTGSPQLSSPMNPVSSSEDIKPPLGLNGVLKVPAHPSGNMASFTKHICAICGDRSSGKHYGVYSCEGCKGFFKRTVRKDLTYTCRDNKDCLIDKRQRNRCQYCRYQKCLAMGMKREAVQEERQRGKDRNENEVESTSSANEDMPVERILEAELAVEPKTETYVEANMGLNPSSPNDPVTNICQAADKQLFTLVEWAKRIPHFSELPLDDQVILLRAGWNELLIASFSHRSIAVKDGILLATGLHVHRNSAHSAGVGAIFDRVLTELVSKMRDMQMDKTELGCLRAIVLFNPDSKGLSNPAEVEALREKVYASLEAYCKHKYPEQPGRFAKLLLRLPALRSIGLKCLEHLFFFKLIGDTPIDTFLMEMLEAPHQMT
Outline: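 Cells plated at 2,000/well, rested 5 hr at 37 C, pin-dosed with DMSO compound solutions, incubated 16 hr, then loaded with B/G FRET substrate for 2 hr at RT before dual-emission fluorescence reading.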

[2] = qHTS assay to identify small molecule agonists of the RXR signaling pathway - cell viability counter screen (AID 1159529); further: nearly all actives have a fitted effect of over 50% in size; further: potency means the concentration at half of the fitted maximal effect
Outline: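 Steps: seed RXR-alpha-UAS-bla HEK 293T cells in assay medium containing 2% charcoal-stripped FBS; incubate 5 hr; add compounds in DMSO; incubate 16 hr at 37 C; after the bla read, add CellTiter-Glo and read luminescence at 30 min.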

[3] = qHTS assay to identify small molecule antagonists of the retinoid acid receptor (RAR) signaling pathway - cell viability counter screen (AID 1159551); further: nearly all actives have a fitted effect of over 35% in size
Outline: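 Cells (C3RL4) are plated, incubated overnight, dosed with compound in DMSO, then given retinol at 1 uM final. After 6 h at 37 C, CellTiter-Glo is added and luminescence read following 30 min at room temperature.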

[4] = qHTS assay to identify small molecule antagonists of the retinoic acid receptor (RAR) signaling pathway (AID 1159552; further: nearly all actives have a fitted effect of over 50% in size; further: potency means the concentration at half of the fitted maximal effect)
Outline: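 Retinol at 1 uM final stimulated RARE-luciferase expression in C3RL4 cells exposed to test compounds for 6 hr at 37 C. Reduced luminescence, read 30 min after detection reagent, indicated pathway antagonism.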

[5] = qHTS assay to identify small molecule agonists of the retinoic acid receptor (RAR) signaling pathway (AID 1159553); further: potency means the concentration at half of the fitted maximal effect
Outline: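 Seed C3RL4 reporter cells at 1,000 per well and incubate overnight at 37 C. Add compounds in DMSO, incubate 6 hr. Add luciferase reagent, wait 30 min at room temperature, read luminescence.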

[6] = qHTS assay to identify small molecule antagonists of the estrogen related receptor (ERR) signaling pathway from Tox21 library - cell viability counter screen (AID 1224834); further: nearly all actives have a fitted effect of over 30% in size; further: potency means the concentration at half of the fitted maximal effect
Outline: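 ERR cells, 2,000/well; 6 h settle at 37 C/5% CO2; pin-tool compound transfer in DMSO; 17.5 h at 37 C; CellTiter-Fluor, 30 min; fluorescence intensity.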

[7] = molecular target: Luciferin 4-monooxygenase (Photinus pyralis) (UniProt P08659); experiment: qHTS assay to identify small molecule inhibitors of firefly luciferase (AID 1224835); further: nearly all actives have a fitted effect of over 25% in size; further: potency means the concentration at half of the fitted maximal effect
Chain of Luciferin 4-monooxygenase (Photinus pyralis) (P08659 whole entry, looked up): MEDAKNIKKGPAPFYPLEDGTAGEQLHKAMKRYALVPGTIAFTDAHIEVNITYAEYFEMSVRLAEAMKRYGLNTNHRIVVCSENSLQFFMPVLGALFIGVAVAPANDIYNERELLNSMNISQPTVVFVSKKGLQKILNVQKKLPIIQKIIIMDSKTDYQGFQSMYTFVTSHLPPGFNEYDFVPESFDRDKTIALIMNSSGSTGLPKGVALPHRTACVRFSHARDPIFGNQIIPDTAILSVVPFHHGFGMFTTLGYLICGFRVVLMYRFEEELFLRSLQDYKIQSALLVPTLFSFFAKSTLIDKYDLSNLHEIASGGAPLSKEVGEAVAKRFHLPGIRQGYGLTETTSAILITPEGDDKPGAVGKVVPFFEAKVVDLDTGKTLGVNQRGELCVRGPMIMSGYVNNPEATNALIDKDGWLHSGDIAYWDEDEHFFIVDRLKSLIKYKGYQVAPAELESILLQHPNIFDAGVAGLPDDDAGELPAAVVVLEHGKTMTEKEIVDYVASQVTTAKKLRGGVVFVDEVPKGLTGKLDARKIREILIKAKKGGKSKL
Outline: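 Biochemical qHTS: compounds run as interplate titrations against purified firefly enzyme, with D-luciferin and ATP each at its KM concentration. Light output recorded by CCD imaging.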

[8] = qHTS assay to identify small molecule agonists of the constitutive androstane receptor (CAR) signaling pathway - cell viability counter screen (AID 1224836); further: series mostly up to about 92 µM; nearly all actives have a fitted effect of over 45% in size
Outline: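 Cells were seeded and incubated 4 hrs. Compounds were added across 15 concentrations together with PK11195 at 0.75 uM final. Plates were incubated 23 hrs at 37 C. CellTiter-Fluor was added and fluorescence measured.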

[9] = qHTS assay to identify small molecule antagonists of the constitutive androstane receptor (CAR) signaling pathway - cell viability counter screen (AID 1224837); further: series mostly up to about 92 µM; nearly all actives have a fitted effect of over 45% in size
Outline: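 Viability was measured with CellTiter-Fluor in a HepG2 line carrying stably transfected hCAR and a CYP2B6-2.2kb construct. Cells were exposed for 23 hr at 37 C to 15 compound concentrations with 50 nM CITCO as agonist.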

[10] = qHTS assay to identify small molecule antagonists of the estrogen related receptor signaling pathway with the pleiotropic PPARgamma coactivator (PGC) from Tox21 10K library - cell viability counter screen (AID 1224840; active means well fitted cell-killing curve with a large enough effect in the repeat runs, not every such curve was filed as active; further: nearly all actives have a fitted effect of over 40% in size; further: potency means the concentration at half of the fitted maximal effect)
Outline: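 Multiplexed viability counter screen in the PGC/ERR cell line: cells treated with DMSO-dissolved compounds for 17.5 hours at 37 C, then viability measured as CellTiter-Fluor fluorescence.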

[11] = molecular target: Thyrotropin receptor (Homo sapiens) (UniProt P16473); experiment: qHTS assay to identify small molecule agonists of the thyroid stimulating hormone receptor (TSHR) signaling pathway (AID 1224843; calls by dose curve; further: nearly all actives have a fitted effect of over 45% in size)
Chain of Thyrotropin receptor (Homo sapiens) (P16473 whole entry, looked up): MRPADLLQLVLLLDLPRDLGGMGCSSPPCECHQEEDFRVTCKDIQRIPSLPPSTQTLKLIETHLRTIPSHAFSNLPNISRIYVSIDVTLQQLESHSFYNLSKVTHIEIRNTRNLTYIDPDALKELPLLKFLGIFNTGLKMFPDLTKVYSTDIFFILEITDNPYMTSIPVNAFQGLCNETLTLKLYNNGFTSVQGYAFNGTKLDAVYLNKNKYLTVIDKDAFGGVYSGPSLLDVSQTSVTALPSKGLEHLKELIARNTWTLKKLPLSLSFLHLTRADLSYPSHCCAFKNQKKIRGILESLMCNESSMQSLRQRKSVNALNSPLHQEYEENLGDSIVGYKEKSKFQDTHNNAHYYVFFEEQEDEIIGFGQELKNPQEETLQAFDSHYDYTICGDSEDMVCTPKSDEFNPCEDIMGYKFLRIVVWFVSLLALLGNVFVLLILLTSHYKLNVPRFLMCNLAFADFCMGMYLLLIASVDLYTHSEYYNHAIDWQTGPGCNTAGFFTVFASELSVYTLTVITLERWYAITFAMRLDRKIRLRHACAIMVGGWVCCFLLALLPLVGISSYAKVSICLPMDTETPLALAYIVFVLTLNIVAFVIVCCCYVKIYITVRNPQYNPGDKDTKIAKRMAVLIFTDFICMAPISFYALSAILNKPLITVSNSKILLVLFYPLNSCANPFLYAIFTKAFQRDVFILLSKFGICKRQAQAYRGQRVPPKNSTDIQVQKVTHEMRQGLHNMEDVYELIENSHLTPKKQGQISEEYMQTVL
Outline: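 HEK293/TSHR, 800 cells/well; cpd 30 min RT; add cAMP-d2 + anti-cAMP-cryptate, 1 h RT; fluorescence read on plate reader. 15-pt titration, n=3.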

[12] = qHTS assay to identify small molecule antagonists of the estrogen related receptor signaling pathway with the pleiotropic PPARgamma coactivator (PGC) from Tox21 10K library (AID 1224841; call rule not given here; further: actives are mostly falling curves and most rising ones were filed inactive; nearly all actives have a fitted effect of over 50% in size; further: potency means the concentration at half of the fitted maximal effect)
Outline: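 Steps: plate 2,000 PGC/ERR cells per well; incubate 6 h at 37 C with 5% CO2; transfer compounds from DMSO stocks by pin tool; incubate 18 h at 37 C; add One-Glo; measure luminescence 30 min later.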

[13] = qHTS assay to identify small molecule agonists of the estrogen related receptor signaling pathway with the pleiotropic PPARgamma coactivator (PGC) from Tox21 10K library (AID 1224842); further: nearly all actives have a fitted effect of over 15% in size; further: potency means the concentration at half of the fitted maximal effect
Outline: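 PGC/ERR reporter cell line, 2,000 cells per well, incubated 6 h at 37 C before 23 nL compound in DMSO was added. After 18 h at 37 C, One-Glo luminescence read following 30 min at room temperature.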

[14] = molecular target: Nuclear receptor subfamily 1 group I member 3 (Homo sapiens) (UniProt Q14994); experiment: qHTS assay to identify small molecule agonists of the constitutive androstane receptor (CAR) signaling pathway (AID 1224839); further: nearly all actives have a fitted effect of over 15% in size; further: potency means the concentration at half of the fitted maximal effect
Chain of Nuclear receptor subfamily 1 group I member 3 (Homo sapiens) (Q14994 whole entry, looked up): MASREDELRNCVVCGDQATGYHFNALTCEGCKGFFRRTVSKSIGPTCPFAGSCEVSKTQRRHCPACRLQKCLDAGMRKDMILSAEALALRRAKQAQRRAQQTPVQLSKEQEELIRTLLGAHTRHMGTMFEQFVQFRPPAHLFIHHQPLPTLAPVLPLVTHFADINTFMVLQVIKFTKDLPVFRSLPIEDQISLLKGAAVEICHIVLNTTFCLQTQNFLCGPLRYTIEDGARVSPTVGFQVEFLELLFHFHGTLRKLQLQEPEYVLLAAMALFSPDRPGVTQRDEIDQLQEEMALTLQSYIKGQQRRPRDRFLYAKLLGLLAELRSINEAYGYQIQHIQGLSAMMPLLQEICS
Outline: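 Cells were plated and incubated 4 hrs, then dosed with compounds at 15 concentrations. PK11195 was added to 0.75 uM final. After 24 hrs at 37 C, luciferase luminescence was measured.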

[15] = molecular target: Nuclear receptor subfamily 1 group I member 3 (Homo sapiens) (UniProt Q14994); experiment: qHTS assay to identify small molecule antagonists of the constitutive androstane receptor (CAR) signaling pathway (AID 1224838);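 further: HepG2 cells stably expressing hCAR with CYP2B6 luciferase reporter stimulated by CITCO; nearly all actives have a fitted effect of over 40% in size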
Outline: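 Antagonist mode used CITCO at a final 50 nM to activate CAR in human hepatoma HepG2 cells carrying stable hCAR and a 2.2 kb CYP2B6 promoter-luciferase construct. Compounds were tested at 15 concentrations over 24 h, with luminescence as the end point.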

| SMILES | Potency [1] | Potency [2] | Potency [3] | Potency [4] | Potency [5] | Potency [6] | Potency [7] | Potency [8] | Potency [9] | Potency [10] | Potency [11] | Potency [12] | Potency [13] | Potency [14] | Potency [15] |
| --- | --- | --- | --- | --- | --- | --- | --- | --- | --- | --- | --- | --- | --- | --- | --- |
| Cc1ncc[nH]1 | inactive | inactive | inactive | inactive | inactive | inactive | inactive | inactive | inactive | inactive | inactive | – | – | – | – |
| COc1c(Cl)c(Cl)c(Cl)c(Cl)c1Cl | inactive | inactive | inactive | – | – | inactive | inactive | inactive | inactive | inactive | inactive | inactive | inactive | – | – |
| CCC(C)OC(=O)c1ccc(O)cc1 (stereo not drawn) | inactive | inactive | inactive | inactive | 61.1 µM (active) | inactive | – | inactive | inactive | inactive | inactive | inactive | – | 61.5 µM (active) and 54.5 µM (active) | – |
| CCCCOCCOCCOCCO | inactive | inactive | inactive | inactive | – | inactive | inactive | inactive | inactive | inactive | inactive | inactive | inactive | inactive | – |
| CC1=CCC(C(C)(C)O)CC1 (stereo not drawn) | inactive | inactive | inactive | – | – | inactive | inactive | inactive | inactive | inactive | inactive | – | – | – | – |
| CC(C)CC(C)(O)C#CC(C)(O)CC(C)C (stereo not drawn) | 12.1 µM (active) and inactive | inactive | inactive | inactive | inactive | inactive | – | inactive | inactive | inactive | inactive | inactive | inactive | inactive | inactive |
| CCCCCCCCCCCO | inactive and 3.89 µM (active) | inactive | inactive | inactive | inactive | inactive | – | inactive | inactive | inactive | inactive | inactive | inactive | inactive | inactive |
| CC(=O)CC/C=C(\C)CCC=C(C)C | inactive | inactive | inactive | – | – | inactive | inactive | inactive | inactive | inactive | inactive | – | – | inactive | inactive |
| CCCCC/C=C/C=C/C=O | inactive | inactive | inactive | – | – | inactive | inactive | inactive | inactive | inactive | inactive | inactive and 54.5 µM (active) | inactive | inactive | – |
| c1ccc(Nc2ccccc2)cc1 | inactive | inactive | inactive | inactive | inactive | 48.5 µM (active) and inactive | – | inactive | inactive | inactive | inactive | inactive | inactive | inactive | – |
| C[Si](C)(C)O[Si](C)(C)C | inactive | inactive | inactive | inactive | inactive | inactive | inactive | inactive | inactive | inactive | inactive | – | – | – | – |
| COC(=O)c1ccccc1 | inactive | inactive | inactive | – | – | inactive | inactive | inactive | inactive | inactive | inactive | – | – | – | – |
| Nc1ccc(Cl)cc1Cl | inactive | inactive | inactive | inactive | inactive | inactive | inactive | inactive | inactive | inactive | inactive | inactive | inactive | – | – |
| NNc1ccc(C(=O)O)cc1 | 49.5 µM (active) | inactive | inactive | inactive | 43.9 nM (active) and 24.6 µM (active) | inactive | 32.1 µM (active) and 4.53 µM (active) | inactive | inactive | inactive | inactive | – | – | – | – |
| O=C(OCc1ccccc1)c1ccccc1O | inactive | inactive | inactive | inactive | 9.62 µM (active) | inactive | 17.7 µM (active) and 12.6 µM (active) | inactive | inactive | inactive | inactive | – | – | – | – |
| COC(=O)Nc1nc2ccc(S(=O)c3ccccc3)cc2[nH]1 (stereo not drawn) | inactive | inactive | inactive | – | – | – | inactive | inactive | inactive | inactive | – | inactive | inactive and 11.9 µM (active) | inactive and 6.68 µM (active) | – |
| CCCCNS(=O)(=O)c1ccccc1 | inactive | inactive | inactive | inactive | inactive | inactive | inactive | inactive | inactive | inactive | inactive | – | – | – | – |
| CCCc1c(OCCCCc2nn[nH]n2)ccc(C(C)=O)c1O | 54.9 µM (active) and 23.9 µM (active) | inactive | inactive | – | – | inactive | inactive | inactive | inactive | inactive | inactive | – | – | inactive | – |
| CCCCOCCOCCO | inactive | inactive | inactive | inactive | inactive | inactive | inactive | inactive | inactive | inactive | inactive | – | – | – | – |
| Nc1ccc(S(=O)(=O)Nc2cnc3ccccc3n2)cc1 | inactive | inactive | inactive | – | – | inactive | inactive | inactive | inactive | inactive | inactive | – | – | – | – |
| O=C(c1ccccc1)c1ccc(O)cc1O | – | 25 µM (active) and inactive | inactive | 55.5 µM (active) and inactive | inactive | 69.9 µM (active) and inactive | 89.4 µM (active) | inactive | – | inactive | inactive | – | – | 61.1 µM (active) | inactive |
| O=C(c1ccc(OCCN2CCCCC2)cc1)c1c(-c2ccc(O)cc2)sc2cc(O)ccc12 | – | 27.5 µM (active) and 23.9 µM (active) | inactive | – | – | 30.7 µM (active) and 48.6 µM (active) and 18.8 µM (active) | – | – | – | 24.4 µM (active) and 30.6 µM (active) | – | – | – | inactive | inactive |
